HCV inhibitor: blocks hepatitis C virus | Potency, µM (highest dose often 41.8 µM), most hits filed as inhibitors | 340,000 compounds, 3.4% hits | Huh7.5.1 HCVcc-Cre infection, luciferase reporter, 44 h; active = well fitted inhibition curve with a large enough effect; inconclusive = small, poorly fitted or top-dose-only effect, or another doubt; inactive = no such curve, though single readings can be large or run the other way
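Cells (1,000/well) were plated 4 h before compound, then infected with HCVcc-Cre virus (~0.5 moi). After 44 h further culture, infection was read as luciferase luminescence following a 15 min substrate incubation at room temperature.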
HCMV inh: blocks human cytomegalovirus replication | 410,000 compounds, 4.5% hits | activity change, negative = inhibition, % at 57.5 µM | HFF cells, HCMV-luciferase reporter, 72 h; stronger effect = lower value; in the data active = activity change below about -60%; inconclusive = no clear call, values can overlap the other calls; inactive = above about -39%
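After 16 h attachment at 37C, HFF cells received test compound and HCMV-luciferase (1 PFU/cell); reporter luminescence read 72 h later, data normalized against buffer-only and known inhibitor Salinomycin.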
FMDV inh: foot and mouth disease virus antiviral activity; 410,000 compounds, 1.2% hits; FMDV antiviral cell-based qHTS; Potency, µM (doses to about 57.9 µM), usual class: inhibitors; calls by dose curve; tested in HEK293T cells; note: read-out not given here; nearly all actives have a fitted effect of over 45% in size
LASV entry inh: inhibitors of Lassa virus binding or cell entry; Lassa virus pseudotype entry inhibition, cell reporter; Potency, µM (series often up to 37.9 µM), actives largely listed as inhibitors; 300,000 compounds, 1.2% hits; calls by dose curve; tested in HEK293 cells; note: nearly all actives have a fitted effect of over 50% in size
MARV entry inh: inhibitors of Marburg virus binding or cell entry. Marburg virus pseudotyped entry inhibition, cell reporter. Potency, µM (top dose mostly 37.8 µM), actives largely listed as inhibitors. 300,000 compounds, 1.8% hits; calls by dose curve; tested in HEK293 cells
Hits are given with their value; . = inactive; ? = inconclusive; / = no result shown; + = active, no number; ! = a repeat was not active; [ ] = dose if it differs, or a comment. Rows were chosen to be rich in hits. Some 7.9% of all compounds tested hit in one or more screens of this group.

SMILES	HCV inhibitor	HCMV inh	FMDV inh	LASV entry inh	MARV entry inh
CSC[C@H]1CN(Cc2ccccc2)C(=O)[C@H]1CC(=O)Nc1ccccc1	/	/	/	.	/
COc1ccc2c(c1)[C@@H](NC(=O)C(F)(F)F)C1CCCCC21c1ccccc1 (some centres not stated)	/	/	/	/	.
Cn1c(=O)c2cc(NC(=O)Nc3cccnc3)ccc2n1Cc1cccc(C(F)(F)F)c1	/	.	.	/	/
COc1ccc(C(=O)NCCn2cc(SCC(=O)Nc3ccccc3)c3ccccc32)cc1OC	/	.	.	.	.
Cc1cccc(CC(=O)NC2CC(=O)N(c3ccccc3)C2)c1 (configuration not stated)	/	.	.	.	/
COc1cc(C)nc(NCc2ccccc2)n1	.	.	.	.	.
Cc1nc(-c2cccc(NC(=O)Nc3ccc([N+](=O)[O-])cc3)c2)no1	/	-99	14µM	?	/
O=C(c1cnccn1)N(CCO)C(c1ccc(-c2ccccc2)cc1)c1nc2ccccc2[nH]1 (configuration not stated)	/	.	/	/	/
Fc1ccccc1-c1nc(-c2ccccc2)oc1NCc1ccccc1	/	/	/	/	.
Cc1ccc(-c2noc(C3CCN(S(=O)(=O)c4ccc5c(c4)OCCO5)CC3)n2)o1	12.6µM	-96.0	?	?	?
N#Cc1cc2c(nc1SCC(O)CS(=O)(=O)Cc1ccc(Cl)cc1)CCCC2 (configuration not stated)	?	-64	/	.	.
COc1ccccc1CN(Cc1nc2ccccc2c(=O)[nH]1)S(=O)(=O)c1ccc2ccccc2c1	35.5µM	.	/	?	?
CC(C)(C)OC(=O)NCc1ccc(CNC(=O)c2nc[nH]c2C(=O)NCc2ccc(CNC(=O)OC(C)(C)C)cc2)cc1	?	?	12.6µM	/	/
Cc1ccccc1NC(=O)CCc1c(C)nn(-c2ccc(N3CCCCC3)nn2)c1C	?	.	.	?	?
CCN(CC)CCSc1nnc2c3ccccc3n(Cc3ccccc3)c2n1	11µM	?	.	/	/
O=c1cc(O)c2sc(Nc3cccc(C(F)(F)F)c3)nc2[nH]1	.	.	.	?	.
Cc1ccccc1C(=O)Nc1nc2nc(C)c(C)c(=O)n2[nH]1	/	.	.	?	?
Cc1cc(C)c(-c2cc(NC(=O)COC(=O)c3ccc(NC(=O)CC#N)cc3)n(-c3ccccc3)n2)cc1C	.	.	.	.	.
CCOc1ccc(/C=C/C(O)=C2/C(=O)N(C)C3(C)CC2c2ccccc2O3)cc1OC (configuration not stated)	?	-98	?	3.5µM	?
CCOC(=O)C(NCc1ccccc1NC(=O)OC(C)(C)C)c1nnnn1Cc1ccccc1 (configuration not stated)	/	.	/	/	/
N#Cc1ccc(COC(=O)CN2C(=O)NC3(CCCC3)C2=O)cc1	?	.	.	.	.
C[C@H](ON=C1[C@H]2CCn3c(=O)n(-c4ccccc4)c(=O)n3[C@@H]2[C@H](O)[C@@H]2O[C@H]12)c1cn([C@H](CO)Cc2ccccc2)nn1	/	/	/	?	.
CN(C(=O)c1ccc(-c2nn(C)c(=O)c3ccccc23)cc1)C1CCCCC1	?	.	22.4µM	?	?
Cc1cc(C(=O)NCCc2ccc(Cl)cc2)c2ccccc2n1	.	.	?	.	?
Cc1ccc(-c2cn(-c3ccccc3)c3[n+]2CCCS3)cc1	?	-92.6	10µM	?	?
SMILES	HCV inhibitor	HCMV inh	FMDV inh	LASV entry inh	MARV entry inh
Fc1ccc([C@H]2CCNC[C@H]2COc2ccc3c(c2)OCO3)cc1	/	/	.	/	16µM
Cn1c(-c2ccc(-c3ccccc3)cc2)c[nH]c1=S	5µM	?	.	?	?
Cc1[nH]ccc2cc3nc4ccccc4c3cc12	/	-72	.	/	/
COc1ccc(NC(=O)c2cnc3cc(C)ccn3c2=O)c(OC)c1	/	.	.	/	.
COc1cc(C2CC(=O)N(CC(=O)Nc3ccccc3F)c3ccccc3S2)cc(OC)c1OC (configuration not stated)	/	.	?	/	?
CC(C)c1nc(N2CCOCC2)c(C#N)c2c1CCCC2	7.1µM	?	?	.	?
COc1cc(C(C)=O)ccc1OCC(=O)Nc1ccc(Cl)c(S(=O)(=O)N2CCOCC2)c1	12.6µM	.	20µM	/	/
COC(=O)N1CCN(C(=O)Cc2ccc(Cl)c(Cl)c2)C(CN2CCCC2)C1 (configuration not stated)	/	/	.	?	11µM
CC(=O)Nc1nonc1-c1nnc(SCc2ccc(Cl)cc2)n1C	/	.	.	.	.
COC(=O)c1ccc([C@H]2/C(=C(\O)c3ccc(OC)cc3)C(=O)C(=O)N2Cc2ccco2)cc1	/	/	/	/	.
CCn1c2ccccc2c2cc(/C=N/n3cnnc3)ccc21	7.9µM	.	/	.	?
CCN(CC)CCn1nc2c3c(cccc3c1=O)-c1ccccc1-2	10µM	-99	?	/	/
Cc1ncc2c(c1CNC(=O)c1ccc3c(c1)OCO3)CCN(C(=O)c1noc3c1CCCC3)C2	/	/	.	/	/
Cc1onc(-c2ccccc2)c1C(=O)N/N=C/C(Br)=C/c1ccccc1	?	-70.3	.	?	?
COc1ccccc1-c1ncn(Cc2cccc(-c3ccccc3)c2)c1-c1cc(C)cc(C)c1	/	?	.	/	/
CCOc1ccccc1NC(=O)CN1Cc2ccccc2C1=O	/	.	.	.	/
Cc1nn(-c2ccccc2)c(C)c1NC(=O)COC(=O)c1ccc(NC(=O)CC#N)cc1	.	-68	.	?	.
CC(C)CC(COCc1cccc(Cl)c1)N1CCN(C(=O)c2ccc(C(F)(F)F)cc2)CCC1=O (configuration not stated)	.	.	?	10µM	?
Cc1nc2n(c(=O)c1CCN1CCC(c3noc4cc(F)ccc34)CC1)CCCC2	?	.	.	/	11.2µM
CS(=O)(=O)c1nc(S(=O)(=O)c2ccc(Cl)cc2)c(N2CCN(CCO)CC2)s1	.	-62.9	.	/	/
c1ccc2c(N3CCNCC3)nsc2c1	?	-107.4	.	?	?
CN(C)CCNC(=O)CC1(C)N=C(c2ccc(-c3ccccc3)cc2)N(C)O1 (configuration not stated)	/	.	/	/	/
COc1ccc(CN2C(=O)C(n3ccc4ccccc43)c3ccccc32)cc1 (configuration not stated)	/	.	/	/	/
COc1ccc(CCNC(=O)c2c(C)oc3ncn(CC(C)C)c(=O)c23)c(OC)c1	/	.	.	.	/
O=C(CN1CCN(Cc2ccc(Cl)cc2)C1=O)NCCCN1CCOCC1	.	.	.	/	/
Cn1c(-n2cccc2)c(-c2c(-c3ccccc3)[nH]c3c2c(=O)n(C)c(=O)n3C)c(=O)n(C)c1=O	/	.	.	.	.
Cc1ccc2c(c1)c1nc3ccccc3nc1n2C	11µM	.	.	/	/
COc1ccc(C(=O)C[n+]2cccc(C)c2C)cc1[N+](=O)[O-]	.	.	.	.	.
